# Compound activity (PubChem BioAssay)
# LASV entry inh = Lassa virus entry inhibition; Lassa virus pseudotype entry inhibition, cell reporter; Potency, µM (series often up to 37.9 µM), most hits filed as inhibitors; actives 1.2% (n = 300,000); AID 540256; calls by dose curve; tested in HEK293 cells; also: nearly all actives have a fitted effect of over 50% in size
# Shiga inhibitor = inhibitors of Shiga toxin in Vero cells; Vero cells, Shiga toxin protein synthesis inhibition reporter; inhibition, % at 38.7 µM; actives 9.2% (n = 290,000); AID 2315; in the data active = inhibition mostly above about 28%, no sharp cut-off; inactive = mostly below about 43%
# Cycloheximide cs = affects cycloheximide protein synthesis inhibition readout, counter-screen. cell reporter, cycloheximide protein synthesis inhibition counterscreen. max response, %. actives 12% (n = 300,000). AID 2314; in the data active = max response mostly above about 13%, no sharp cut-off; inactive = mostly below about 14%; also: read at 38.3 µM for the half of the compounds with a filed dose
# MARV entry inh = blocks Marburg virus binding to or entry into cells | AID 540276 | Marburg virus pseudotyped entry inhibition, cell reporter | actives 1.8% (n = 300,000) | Potency, µM (series often up to 37.8 µM), most hits filed as inhibitors; calls by dose curve; tested in HEK293 cells
# Numbers stand for hits; - = inactive; ? = inconclusive; . = no result shown; + = active, no number. Most compounds without a hit are left out; they make up all but 12% or so of the library.
SMILES,LASV entry inh,Shiga inhibitor,Cycloheximide cs,MARV entry inh
O=C(CSCc1ccccc1Cl)N1CCN(c2ccc(Cl)cc2)CC1,-,.,.,.
CC(c1ccco1)N(C(=O)c1ccc(Cl)s1)c1ccccn1 (centres undefined),?,43,19,-
COC(=O)c1cc(S(=O)(=O)N2CCCCC2)c[nH]1,.,-,-,.
COc1ccc2c(Cl)c(C(=O)N/N=C/c3ccc4c(c3)OCO4)sc2c1,?,-,-,?
CCOC(=O)C(NC(=O)c1ccc(OC)cc1)(N1CCCC1=O)C(F)(F)F (centres undefined),-,-,-,-
O=C(NCc1ccco1)C1CCN(c2nc3ccccc3n2Cc2ccccc2F)CC1,.,-,22,-
CC(=O)Nc1ccccc1C(=O)C(=O)Nc1ccccc1,-,-,-,?
CC(=O)Nc1ccc(NC(=O)CCn2c(=S)oc3ccccc32)cc1,.,-,-,.
CCCCS(=O)(=O)N1CCCC(C(=O)Oc2ccc(Cl)cc2)C1 (centres undefined),-,-,-,-
CC(C)[C@H]1COC(NC2=N[C@@H](C(C)C)CO2)=N1,.,-,-,.
O=C(NCCS(=O)(=O)N1CCN(c2cccc(Cl)c2)CC1)c1ccc2c(c1)OCO2,-,.,.,-
c1ccc2c(CNC3CCCCCC3)c[nH]c2c1,-,-,-,13µM
O=C(COC(=O)C1=COCCO1)Nc1ccc2c(c1)OCO2,-,-,38.8,-
Cc1nc(N)nc(N/N=C/c2ccccc2)n1,.,41,14,.
O=C(N/N=C1/C[C@@H](O)[C@@H](O)[C@@H]2[C@@H]3C(=O)N(C[C@@H]4CCCO4)C(=O)[C@H]3CC[C@@H]12)OCc1ccccc1,.,.,.,-
Cc1cc(Cl)ccc1OCc1cc(=O)n2c3c(sc2n1)CCCC3,-,.,.,-
Cc1ccc(-c2cc(C(=O)NCc3ccccc3)c3c(-c4ccc(C)cc4)[nH]nc3n2)cc1,-,.,.,.
O=C(CCn1c(=S)oc2ccccc21)Nc1ccc2c(c1)OCCO2,-,-,14.8,-
O=S(=O)(Nc1ccc(Br)cn1)c1ccc2ccccc2c1,?,-,-,-
Cc1ccc(NS(=O)(=O)N2CCOCC2)cc1,-,-,-,?
Cc1c(C(=O)N2CCCCC2CCN2CCCC2=O)oc2c(F)cccc12 (centres undefined),-,-,-,-
COc1ccc2cc(/C=N/O)c(Cl)nc2c1,?,-,-,-
O=C(CCn1c(=S)oc2ccccc21)N1CCCCC1,-,-,25.7,-
Cn1c(SCc2ccccc2F)nc2cccnc21,-,117,28,?
Cn1nnc2c(NCc3ccccc3)ncnc21,-,.,.,.
SMILES,LASV entry inh,Shiga inhibitor,Cycloheximide cs,MARV entry inh
Cc1cc(C(=O)OCC(=O)NC2CCS(=O)(=O)C2)c(C)n1-c1ccccc1 (centres undefined),-,-,-,-
COc1cccc(NC(=O)N2CCC3(CC2)OCCO3)c1,-,61,31,-
O=C(N/N=C/c1cccc([N+](=O)[O-])c1)c1nc2ccccc2c(=O)[nH]1,-,-,18.5,-
COc1ccc(NC(=O)C(NC(=O)c2ccc(=O)[nH]c2)c2ccccc2)cc1 (centres undefined),-,-,-,-
O=C(C[n+]1ccc2ccccc2c1)c1ccc(NC(=O)c2ccccc2)cc1,-,-,-,-
CCCOc1cccc(C2C(C(=O)c3ccco3)=C(O)C(=O)N2CCN(CC)CC)c1 (centres undefined),-,-,-,-
Cc1ccc2nc(-c3cccc(S(=O)(=O)N(C)C)c3)cn2c1,-,+,54,?
COc1ccccc1CNC(=O)C(CCSC)NS(=O)(=O)c1ccc2c(c1)oc(=O)n2C (centres undefined),-,-,52,-
CCCOC(=O)c1ccc(NC(=O)c2cnccn2)cc1,-,50.8,26.0,-
CCOC(=O)Cn1nnnc1C(C(C)C)N(Cc1cccs1)Cc1cc2cc(C)ccc2[nH]c1=O (centres undefined),?,-,-,9.2µM
CC1CCN(c2ccc(C(=O)NCc3cccs3)cn2)CC1,?,-,52,-
O=C(Cn1nnc(-c2ccc(Cl)cc2)n1)NC1CC2CCC1C2 (centres undefined),-,-,-,-
COCc1nn2c(N)c(-c3ccccc3)cnc2c1-c1ccccc1,?,33,38,-
CCN(CCCc1ccccc1)CCCc1ccccc1,?,-,-,5.8µM
CSc1ccccc1NC(=O)COc1ccc(Cl)cc1,?,48,32,-
Cc1ccc(OCC(=O)Nc2cnn(CCCC(=O)O)c2)c([N+](=O)[O-])c1,-,-,-,-
C[n+]1cc[nH]c1SCC(=O)c1ccccc1,?,-,37.2,?
O=C(Cn1nnc2ccccc2c1=O)NCc1ccco1,-,-,-,-
O=C(c1c(Cl)nc2sccn12)N1CCN(c2cccc(Cl)c2)CC1,?,-,-,?
COC(=O)c1c(C)n(Cc2ccc3c(c2)OCO3)c2ccc(O)cc12,-,-,16.3,-
COc1ccc(N=Cc2cc3c(cc2O)OC(N)=C(C#N)C3c2ccccc2)cc1 (centres undefined),?,-,11,?
O=C(CCCn1c(=O)c2ccccc2n(CC(=O)Nc2cccc(C(F)(F)F)c2)c1=O)NCc1ccc2c(c1)OCO2,-,.,.,-
O=C(Nc1ccccn1)c1csc2c1CCCC2,?,84,49,?
CCN(CC)CCN(C(=O)c1cc2ccccc2cc1OC)c1nc2ccc(OC)cc2s1,.,-,-,.
O=C(Nc1nc2ccc(S(=O)(=O)N3CCCC3)cc2s1)C1CCCCC1,-,-,-,?
SMILES,LASV entry inh,Shiga inhibitor,Cycloheximide cs,MARV entry inh
CCc1ccc2[nH]c(C(=O)Nc3ccc(Br)c(C)n3)cc2c1,.,136.6,31.7,.
CCOC(=O)C1CCCN(C(=O)CSc2nc(C)cc(C)n2)C1 (centres undefined),-,-,-,-
CC(C)c1ccc(/C=C/C(=O)NC(=S)Nc2ccc(CN3CCOCC3)cc2)cc1,?,-,14.8,?
Cc1ccccc1[C@@H](OCCN(C)C)c1ccccc1,.,.,.,-
CCc1ccc(CN(Cc2ccco2)C(=O)COc2ccccc2Cl)cc1,-,.,.,?
O=C(NCc1ccc(Cl)cc1)C(=O)Nc1ccc(Br)cc1,-,.,.,.
COc1cc(NC(=O)c2cccc(Cl)c2)ccc1NC(=O)c1cccs1,-,-,16,-
O=S(=O)(NCc1nc2ccccc2[nH]1)c1ccccc1,.,31,-,.
O=C(Nc1ccc(Cl)cn1)c1ccc(Oc2ccccc2)cc1,?,32,34,?
CCOC(=O)CN1C(=O)Nc2ccc(Br)cc2C1c1ccccc1 (centres undefined),?,-,-,-
COc1ccc(NC(=O)CC2C(=O)N(c3ccc(OC)cc3)C(=O)N2CCc2cccs2)cc1 (centres undefined),9.2µM,-,-,-
CN(C)c1ccc(/C=C2\CCC/C(=C\c3ccccc3)C2=O)cc1,?,-,-,-
CCC(=O)Oc1ccc(-c2nc3ccccc3c(=O)o2)cc1,-,.,.,?
CCCCCCCC/C=C\CCCCCCCC(=O)N[C@H](CO)Cc1ccc(O)cc1,.,-,-,.
O=C(c1nnc(-c2ccccc2)o1)C1CC1,-,97,37,-
O=C(c1ccc(Oc2ccccc2)cc1)c1nc2c(n1O)CCCC2,?,-,21,-
COc1cccc(CNC(=O)C2CSC3(C)CCC(=O)N23)c1 (centres undefined),-,.,.,-
Cc1cc(C)cc(OCC(=O)N/N=C/c2ccccn2)c1,.,-,-,.
NNC(=O)c1nc[nH]c1C(=O)Nc1ccccc1,.,22.4,13.8,.
